Among the data in PubChem BioAssay (NCI) are growth values, retold here.

Test systems include SR leukemia; RPMI-8226 leukemia; OVCAR-8 ovarian; OVCAR-5 ovarian; OVCAR-4 ovarian; SK-OV-3 ovarian; IGROV1 ovarian; OVCAR-3 ovarian; HS 578T breast; NCI/ADR-RES ovarian; T-47D breast; BT-549 breast; MDA-MB-435 melanoma; SW-620 colon; MCF7 breast; HCT-116 colon; HCC-2998 colon; KM12 colon; MDA-MB-468 breast.
Common to all, as to assay: NCI-60 one-dose screen, 48 h (100 = growth as untreated, 0 = no growth, -100 = all killed)
What all share (conditions): 10 µM unless noted

Structures are written as SMILES. The panel holds about 83,000 compounds, 20% with a hit somewhere; the sample as a whole holds those more often.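 Percent growth is the endpoint: 0 to 100 indicates growth inhibition (40 means 60% inhibition), 0 means no net growth, and negative values indicate cell death.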 Unmarked numbers belong to inactive results. Calls of active or inactive are those of the source. How the source made its calls: active means growth percent below 10; inactive means the rest.

On to `Cn1cc(-c2nc(N)nnc2-c2c[nH]c3ccc(Br)cc23)c2cc(Br)cnc21`, for which the growth in the assay with SR leukemia was -17.2% (active); in the assay with RPMI-8226 leukemia, -12% (active); with OVCAR-8 ovarian it was 1.57% (active); with OVCAR-5 ovarian, 21.8%; with OVCAR-4 ovarian it was 32.8%; with SK-OV-3 ovarian it was 9.61% (active). Besides, the growth in the assay on IGROV1 ovarian is 14.2%; in the assay with OVCAR-3 ovarian it was 0.628% (active); in the assay on HS 578T breast, 30.2%; with NCI/ADR-RES ovarian it was 12.5%; with T-47D breast, 34.6%; in the assay on BT-549 breast, -33.4% (active). The growth with MDA-MB-435 melanoma was -20.8% (active); with SW-620 colon it was 20.8%; in the assay on MCF7 breast, 3.81% (active); in the assay on HCT-116 colon, -37.1% (active); in the assay on HCC-2998 colon, 1.16% (active); in the assay on KM12 colon, 5.44% (active). Besides, the growth in the assay with MDA-MB-468 breast was 1.62% (active).

Consider `COc1cc(C2CC(c3cc(OC)c(OC)c(OC)c3)=NN2c2ccccc2)ccc1OCc1ccc(C)cc1` (configuration not stated), for which the growth in the assay on SR leukemia was 105%; in the assay on RPMI-8226 leukemia, 102%; with OVCAR-8 ovarian, 98%; in the assay on OVCAR-5 ovarian, 105%; in the assay with OVCAR-4 ovarian, 89.2%; in the assay on SK-OV-3 ovarian it was 101%. In addition, the growth was 94.2% with IGROV1 ovarian; 101% in the assay on OVCAR-3 ovarian; 94.5% in the assay with HS 578T breast; 101% with NCI/ADR-RES ovarian; 79.9% with T-47D breast; 103% with BT-549 breast. For the same molecule, the growth in the assay on MDA-MB-435 melanoma was 97%; in the assay on SW-620 colon, 94.3%; in the assay with MCF7 breast, 81.3%; with HCT-116 colon, 80.6%; in the assay with HCC-2998 colon, 110%; in the assay on KM12 colon, 96.9%. Also, in the assay with MDA-MB-468 breast, the growth was 92.2%.

For the molecule `COc1cc(C2CC(c3ccc(S(=O)(=O)NCCNc4nc(Nc5ccc(F)cc5)nc(N(C)C)n4)cc3)=Nc3c(N)nc(N)nc3N2)cc(OC)c1OC` (configuration not stated), the growth with SR leukemia was 36.1%; with RPMI-8226 leukemia, 24.8%; in the assay on OVCAR-8 ovarian, 93.1%; in the assay with OVCAR-5 ovarian, 98.4%; in the assay with OVCAR-4 ovarian, 85.6%; with SK-OV-3 ovarian it was 110%. Besides, the growth was 81.7% with IGROV1 ovarian; 93.6% in the assay with OVCAR-3 ovarian; 76.5% in the assay on HS 578T breast; 95.6% in the assay on NCI/ADR-RES ovarian; 56.2% with T-47D breast; 62.8% in the assay on BT-549 breast. Further, the growth in the assay with MDA-MB-435 melanoma is 87.1%; in the assay with SW-620 colon it was 96.3%; with MCF7 breast, 51.1%; with HCT-116 colon, 82.6%; with HCC-2998 colon it was 87.5%; with KM12 colon, 95.5%. For the same molecule, the growth in the assay on MDA-MB-468 breast was 0.318% (active).

For `COc1c(F)ccc(C(=O)Nc2ccc3nc(NC(=O)C4CCCN(S(=O)(=O)c5ccc(Br)s5)C4)sc3c2)c1F` (configuration not stated), the growth in the assay with SR leukemia is 44.3%; in the assay on RPMI-8226 leukemia, 46.7%; with OVCAR-8 ovarian, 94.9%; with OVCAR-5 ovarian, 105%; in the assay on OVCAR-4 ovarian it was 67.9%; in the assay with SK-OV-3 ovarian, 109%. The growth is 81.5% in the assay with IGROV1 ovarian; 85.8% in the assay on OVCAR-3 ovarian; 58.8% in the assay with HS 578T breast; 84.8% in the assay on NCI/ADR-RES ovarian; 53.1% with T-47D breast; 75.5% in the assay with BT-549 breast. Also, the growth in the assay with MDA-MB-435 melanoma is 84.1%; in the assay with SW-620 colon it was 100%; in the assay on MCF7 breast it was 53.8%; with HCT-116 colon, 65.4%; with HCC-2998 colon, 98.7%; in the assay on KM12 colon, 75%. In addition, the growth in the assay on MDA-MB-468 breast is 83.7%.

As to `C=C1CCC2C3(C)COC(c4ccccc4F)OC3CCC2(C)C1CC(O)C1=CCOC1=O` (configuration not stated), the growth is 30.9% in the assay with SR leukemia; 10.7% in the assay with RPMI-8226 leukemia; -11.4% (active) with OVCAR-8 ovarian; 74.9% with OVCAR-5 ovarian; 50.3% in the assay with OVCAR-4 ovarian; 110% in the assay on SK-OV-3 ovarian. Besides, the growth with IGROV1 ovarian is 51.4%; with OVCAR-3 ovarian it was 31.1%; with HS 578T breast it was 78.3%; in the assay with NCI/ADR-RES ovarian, 5.4% (active); with T-47D breast, 42.1%; in the assay with BT-549 breast, -18.8% (active). The growth was 27.5% in the assay with MDA-MB-435 melanoma; -6.12% (active) in the assay with SW-620 colon; 15.2% in the assay with MCF7 breast; -59.4% (active) in the assay on HCT-116 colon; 36.7% in the assay with HCC-2998 colon; 45.3% in the assay on KM12 colon. Moreover, in the assay with MDA-MB-468 breast, the growth is 63.9%.

In the case of `CCOP(=O)(OCCCl)c1nc(-c2ccc(C)cc2)oc1NCc1ccccc1` (configuration not stated), the growth with SR leukemia was 66.8%; in the assay on RPMI-8226 leukemia it was 43.2%; with OVCAR-8 ovarian it was 78.7%; in the assay on OVCAR-5 ovarian it was 98.4%; in the assay on OVCAR-4 ovarian it was 68.3%; in the assay on SK-OV-3 ovarian, 91%. The growth in the assay with IGROV1 ovarian is 62.4%; in the assay with OVCAR-3 ovarian, 75%; in the assay on HS 578T breast it was 74.6%; in the assay with NCI/ADR-RES ovarian it was 63.8%; in the assay with T-47D breast, 48.1%; in the assay with BT-549 breast it was 92%. Also, the growth is 87.2% with MDA-MB-435 melanoma; 86.5% in the assay on SW-620 colon; 50.3% in the assay on MCF7 breast; 63.3% in the assay with HCT-116 colon; 94.6% in the assay on HCC-2998 colon; 77.6% with KM12 colon. Moreover, in the assay with MDA-MB-468 breast, the growth was 62.9%.

For `C#CCOc1ccc(/C=N/Nc2nc(-c3cc4cc(Br)ccc4oc3=O)cs2)cc1OC`, the growth in the assay on SR leukemia was 80.2%; in the assay on RPMI-8226 leukemia it was 68.2%; with OVCAR-8 ovarian, 65.7%; with OVCAR-5 ovarian, 73.9%; in the assay on OVCAR-4 ovarian it was 47.8%; in the assay with SK-OV-3 ovarian it was 25.7%. For the same molecule, the growth is 83.1% in the assay on IGROV1 ovarian; 87.3% in the assay with OVCAR-3 ovarian; 86.8% in the assay on HS 578T breast; 63.8% with NCI/ADR-RES ovarian; 51.1% in the assay on T-47D breast; 48.5% in the assay with BT-549 breast. In addition, the growth in the assay with MDA-MB-435 melanoma is 78.7%; with SW-620 colon, 77.6%; with MCF7 breast, 41.9%; in the assay on HCT-116 colon it was 71.5%; in the assay on HCC-2998 colon, 39.6%; with KM12 colon, 51.1%. For the same molecule, the growth in the assay with MDA-MB-468 breast was 26.8%.

For `COc1ccc(/C=C2\C(=N)N=C(SCc3nc4ccccc4[nH]3)NC2=O)cc1`, the growth was 103% in the assay on SR leukemia; 95.8% with RPMI-8226 leukemia; 107% in the assay with OVCAR-8 ovarian; 119% in the assay with OVCAR-5 ovarian; 102% in the assay with OVCAR-4 ovarian; 116% with SK-OV-3 ovarian. Moreover, the growth in the assay with IGROV1 ovarian is 114%; in the assay on OVCAR-3 ovarian it was 110%; in the assay on HS 578T breast, 99.5%; in the assay with NCI/ADR-RES ovarian, 104%; in the assay with T-47D breast, 87.9%; in the assay on BT-549 breast it was 106%. The growth in the assay on MDA-MB-435 melanoma was 105%; in the assay on SW-620 colon, 98.8%; with MCF7 breast, 99.1%; in the assay with HCT-116 colon, 105%; with HCC-2998 colon, 116%; in the assay on KM12 colon, 105%. Also, in the assay on MDA-MB-468 breast, the growth is 119%.
